This is a sample that favours compounds with a hit; in the whole collection about 2.4% have one here.
Pol kappa inh – inhibitors of human DNA polymerase kappa | AID 588579 | purified Pol kappa, fluorescent DNA synthesis assay, 10 min | Q9UBT6 | Potency, µM (highest dose often 107 µM), for inactives: at the top dose activity, negative = inhibition, hits mostly inhibitors | actives 0.53% (n = 400,000); also: % is scaled to controls: 0 for no effect and ±100 for the full control effect
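Enzyme at 10 nM met test compounds for 15 min at room temperature. Substrate addition (50 nM final) began the reaction, which was monitored by fluorescence at 0 and 10 min.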
Pol beta inh – DNA polymerase beta (human) inhibition. P06746. Pol beta primer extension/strand displacement, fluorescence kinetic. Potency, µM (highest dose often 114 µM), without a hit: top-dose activity change, negative = inhibition, usual class: inhibitors. actives 1.3% (n = 340,000); also: % is scaled to controls: 0 for no effect and ±100 for the full control effect
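Curves were derived by four-parameter Hill fits of normalized qHTS data. The kinetic fluorescent primer-extension read was taken at 0 and 10 min after 50 nM substrate, following a 15 min room-temperature preincubation of 10 nM enzyme with compounds.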
FEN1 inh – inhibitors of human flap endonuclease 1; P39748; Recombinant FEN1 flap cleavage, fluorescence, 15 min; Potency, µM (highest dose often 114 µM), inactives show at the top dose activity change, negative = inhibition, hits mostly inhibitors; actives 0.35% (n = 390,000); AID 588795; also: % is scaled to controls: 0 for no effect and ±100 for the full control effect; nearly all actives have a fitted effect of over 65% in size
Target sequence (P39748 whole entry, looked up): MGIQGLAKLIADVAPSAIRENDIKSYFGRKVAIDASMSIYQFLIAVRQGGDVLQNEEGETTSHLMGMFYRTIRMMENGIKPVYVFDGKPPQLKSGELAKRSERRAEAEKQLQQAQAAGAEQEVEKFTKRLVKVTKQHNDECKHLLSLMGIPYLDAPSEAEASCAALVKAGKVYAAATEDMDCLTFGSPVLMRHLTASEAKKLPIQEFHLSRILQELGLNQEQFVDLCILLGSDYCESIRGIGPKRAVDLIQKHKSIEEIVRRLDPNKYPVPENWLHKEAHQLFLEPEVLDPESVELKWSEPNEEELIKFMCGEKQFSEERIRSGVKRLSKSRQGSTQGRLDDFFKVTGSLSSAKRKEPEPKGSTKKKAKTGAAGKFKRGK
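With each library titrated from low to high concentration, compounds met 10 nM FEN1 for 15 min at room temperature before 50 nM substrate was added; readings at 0 and 15 min fed four-parameter Hill curve fits.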
POLI inh – DNA polymerase iota (human) inhibition; Q9UNA4; actives 1% (n = 390,000); Potency, µM (highest dose often 115 µM), without a hit: top-dose activity, negative = inhibition, hits mostly inhibitors; AID 588590; Pol iota fluorescent replication assay, 10 min
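Pol iota at 10 nM preincubated 15 min with compounds at room temperature; reaction started with fluorescent substrate, 50 nM final. Fluorescence read kinetically at 0 and 10 min; buffer-only wells as negative control.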
WRN helicase inh – WRN helicase (human) inhibition; Q14191; WRN helicase unwinding, fluorescent forked duplex, kinetic; Potency, µM (highest dose often 114 µM), without a hit: at the highest dose activity change, negative = inhibition, usual class: inhibitors; actives 0.46% (n = 360,000); also: % is scaled to controls: 0 for no effect and ±100 for the full control effect; nearly all actives have a fitted effect of over 55% in size
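Kinetic red-fluorescence monitoring (525/598 nm) tracks WRN helicase activity after 100 nM fluorophore-quencher forked duplex and 2 mM ATP are added to 20 nM enzyme pretreated 15 min at room temperature with compound.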
POLH inh – blocks human DNA polymerase eta activity; Q9Y253; recombinant Pol eta, fluorescent DNA replication assay; Potency, µM (doses to about 114 µM), for inactives: top-dose activity change, negative = inhibition, most hits filed as inhibitors; actives 1.2% (n = 390,000); AID 588591; also: % is scaled to controls: 0 for no effect and ±100 for the full control effect
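Pol eta (10 nM) was preincubated with compounds for 15 min at room temperature, after which fluorescent replication substrate (50 nM final) was added to start the reaction. Fluorescence was read kinetically at 0 and 10 min.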
The depositor's hits bear a star; ? = inconclusive; nt = not tested or not shown; [ ] = dose if it differs, or a comment. Calls follow the shape of the dose curve; as a rule, active = well fitted curve in the direction sought with a large enough effect; inconclusive = small, poorly fitted or top-dose-only effect, or another doubt; inactive = no such curve, though single readings can be large; an effect the other way counts as inactive or inconclusive. Potency is read from the fitted curve at half-maximal effect.

SMILES	Pol kappa inh	Pol beta inh	FEN1 inh	POLI inh	WRN helicase inh	POLH inh
CCOc1ccccc1CNC(=O)c1cc2c(=O)n(Cc3ccccc3)ccc2nc1C	-10.1%	25.1µM*	0.9%	?	nt	-5.1%
Cc1cc2c(n1-c1ccc(C(=O)NCc3ccccc3Cl)cc1)CCCC2	-10.2%	-9.4%	13.6%	10.3%	nt	-6.4%
COc1cc(OC)c(NC(=O)c2cn(C)c(=O)c3cc(OC)c(OC)cc23)cc1Cl	-19.7%	9.1%	-7.0%	30.2%	nt	56.2µM*
O=C(/C=C/c1ccco1)Nc1ccc(F)cc1	-2.3%[60.1 µM]	31.6µM*	-3.8%	?	nt	nt
Cc1ccc(-n2ncc(C(=O)NCc3ccco3)c2C2CCN(C(=O)OC(C)(C)C)CC2)c(C)c1	-0.5%	4.4%	-18.1%	25.9%	nt	-26.2%
Cc1cccc(N=C2NC(=O)S/C2=C\c2ccco2)c1	79.4µM*	?	-26.5%	35.5µM*	-26.9%	?
CC(=O)N1CCN(/[N+]([O-])=N/Oc2ccc([N+](=O)[O-])cc2[N+](=O)[O-])CC1	6.0%	nt	4.3%	?	nt	nt
N=C1/C(=C\c2ccc(OC(=O)c3ccco3)cc2)C(=O)N=C2SC=NN12	-15.4%	44.1%	0.2%	19.3%	?	-1.4%
Cc1ccc(N2C(=O)c3oc4cc(C)c(C)cc4c(=O)c3C2c2cccc(O)c2)nc1 (configuration not stated)	-0.5%	81.7%	-4.6%	35.2%	nt	-1.1%
COc1ccc(Cn2ccc3nc(C)c(C(=O)NCc4ccc(OC)cc4OC)cc3c2=O)cc1	6.3%	17.5%	-9.7%	23.5%	nt	-15.8%
C#CCOCCOCCOCCNc1nc(N2CCN(C(=O)[C@H](Cc3ccc(O)cc3)n3cc([C@@H](N)CC(C)C)nn3)CC2)nc(N2CCN(C(=O)[C@H](Cc3cc4ccccc4[nH]3)n3cc([C@@H](N)CC(C)C)nn3)CC2)n1	-4.1%	35.5µM*	-4.5%	?	?	-19.5%
COc1ccc(Cn2c(=O)c3oc4ccccc4c3n(CC(=O)Nc3c(C)cccc3C)c2=O)cc1	1.6%	2.6%	19.8%	15.0%	nt	-10.1%
CN(C)CCCN1C(=O)c2cc3ccccc3cc2C1=O	-12.5%	25.3%	0.7%	-13.9%	1.1%	-2.6%
Cc1cc(Cl)cc(Cl)c1OCC(=O)NCc1ccco1	-43.1%	39.8µM*	-2.6%	?	-3.7%[11.6 µM]	20µM*
COc1ccc(-n2c(=S)[nH]c3cc(C(=O)NCc4ccco4)ccc3c2=O)cc1OC	-6.3%	44.9%	-1.2%	-7.6%	7.9%	-21.7%
C=CCn1c(N)c(C(=O)OCCC)c2nc3ccccc3nc21	-3.4%	21.8%	4.4%	-3.5%	-7.6%	-15.4%
C=CCN1C(=O)C(CC(C)C)NC1=S (configuration not stated)	2.6%[19.4 µM]	nt	nt	nt	nt	nt
CCCc1nc2scc(-c3ccccc3)c2c(=O)n1N	-6.1%	-4.3%	16.6%	2.0%[58.9 µM]	-1.8%	-10.3%
Nc1nc(N)c2c(OCc3ccc(C(F)(F)F)cc3)cccc2n1	-3.5%	nt	-10.7%	17.3%	nt	nt
COc1ccc(/[N+]([O-])=C/c2ccco2)cc1	-14.0%	nt	-17.9%	?	10.2%	89.1µM*
NC(=O)CSc1nnc(NC(=O)C2CC(=O)N(c3ccc(F)cc3)C2)s1 (configuration not stated)	-4.9%	0.7%	-4.2%	5.9%	-5.5%[11.6 µM]	50.1µM*
CC(C)CCOc1ccc(C(=O)Nc2sc3c(c2C#N)CCCCC3)cc1	89.1µM*	6.8%	?	-82.9%	nt	8.2%
O=C(/C=C/c1ccc(/C=C/C(=O)Nc2ccc(C3=NCCN3)cc2)cc1)Nc1ccc(C2=NCCN2)cc1	18.9µM*	nt	nt	nt	nt	nt
CSc1cccc(NC(=O)c2ccc3c(c2)CCCN3S(C)(=O)=O)c1	-12.7%	12.9%	3.0%	-13.4%	nt	-18.1%
CC(=O)Nc1ccc(S(=O)(=O)Oc2cccc(/C=C3\SC(N)=NC3=O)c2)cc1	7.8%	-7.2%	-9.4%	62.2%	79.4µM*	-1.1%
COc1ccc(NC(=O)Cn2c(=O)n(Cc3ccccc3Cl)c(=O)c3cc(OC)c(OC)cc32)cc1OC	2.7%	4.2%	0.4%	-2.0%	nt	2.2%
